Assay [1] addresses Glutaminase kidney isoform, mitochondrial (Homo sapiens) (UniProt O94925). The assay can be described thus: qHTS for Inhibitors of Glutaminase (GLS): LOPAC Validation (AID 624146).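 Note: glutamate product detected by oxidase and peroxidase coupled Amplex red fluorescence gain; series mostly up to about 46 µM; % is set by controls: 0 for no effect and ±100 for the full control effect; nearly all actives have a fitted effect of over 60% in size.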 The method in brief: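 Read-out is an Amplex red fluorescence increase coupled through glutamate oxidase and HRP, measured before and after 30 min room-temperature incubation. hKGA is in 45 mM KH2PO4 (pH 8.2) with 0.02% Tween-20; glutamine added as 1mM solution.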
In general terms: In qHTS, concentration-response curves come from the screen itself.

Assay [2] in a line: qHTS of Trypanosoma Brucei Inhibitors: LOPAC Validation (AID 624147). Note: 0% is about no effect. The method in brief: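 TbPYK + substrate in 50 mM TEA pH 7.2, 100 mM KCl, 10 mM MgCl2, 0.05% BSA, 0.01% Tween-20; cpd pinned; ADP 130 uM final; 45 min RT; Kinase-Glo Plus 10 min; luminescence endpoint.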
For assay [3], the target named is Glucagon-like peptide 1 receptor (Homo sapiens) (UniProt P43220). The assay can be described thus: qHTS of GLP-1 Receptor Agonists: LOPAC Validation (AID 624148).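 Note: 0% is about no effect; higher luminescence signal means agonism.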 The method in brief: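 HEK293 cells stably co-expressing a cAMP-responsive luciferase reporter and a hypersensitive GLP-1R were plated 12 h at 37 °C and exposed to compounds for 4-6 hr at 37 °C, 5% CO2. Luminescence was read 12 min after adding detection reagent.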

Assay [4] in a line: qHTS of Nrf2 Activators: LOPAC Validation (AID 624149). Note: 0% is about no effect. The method in brief: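 Cells (AREc32_Fluc) are plated at 1000 per well in OPTI-MEM containing 5% FBS and left overnight. Compounds are pinned in and incubated 24 hr at 37 deg C, and firefly luciferase is detected with Steady-Glo.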
Assay [5] in a line: HTS Assay for Allosteric Antagonists of the Human D2 Dopamine Receptor: Hit Validation in HTRF (AID 624455).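 Note: stable D1 dopamine receptor cell line scored for blocking the D1 response; % is set by controls: 0 for no effect and ±100 for the full control effect.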 The method in brief: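 Inhibition of the D1-mediated response is measured by HTRF in cells that stably express the D1 dopamine receptor. Compounds reaching this step are hits from calcium-flux antagonism testing at EC80 dopamine in inducible Hek293 Trex D2 cells.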
On the technique in general: Time-resolved FRET reads energy transfer from a long-lived donor to a nearby acceptor.

Assay [6] in a line: S16 Schwann cell PMP22 intronic element firefly luciferase assay (AID 624032). Note: nearly all actives have a fitted effect of over 30% in size. Note: potency is the fitted concentration of half-maximal effect. The method in brief: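 Rat S16 Schwann cells stably carrying a PMP22 intronic element-driven Fluc reporter were seeded overnight, then exposed to compounds for 24 h at 37 °C. Luminescence was normalized to PTC124 (positive control) and DMSO (0% activity).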
Assay [7] in a line: qHTS assay for small molecule agonists of the antioxidant response element (ARE) signaling pathway (AID 651741; active = well fitted activation curve with a large enough effect in the signal ratio; the % refers to the signal ratio; note: potency is the fitted concentration of half-maximal effect; for activation: % of control where 0% means no effect). The method in brief: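 Reporter: beta-lactamase under ARE, stably in HepG2. Exposure: 16 h, 37 C, compounds delivered in DMSO by pin tool after 5 h cell preincubation. Readout: FRET substrate fluorescence after 2 h at RT.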
The nature of assay [8]: qHTS assay for small molecule activators of the nuclear factor-kappa B (NF-kB) signaling pathway (AID 651749; active = well fitted activation curve with a large enough effect in the signal ratio; the % refers to the signal ratio; note: series mostly up to about 77 µM; % of control where 0% means no effect). To be noted: NF-kB-bla ME-180 cells, beta-lactamase FRET ratio, 16 h; stronger effect = higher value. The method in brief: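 Human ME-180 cervical cells with an NF-kB-bla construct; compounds added via 23 nL pin transfer, DMSO as vehicle; incubation 16 hr. Reporter activity measured by FRET disruption.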

A short description of assay [9]: S16 Schwann cell PMP22 intronic element beta-lactamase assay (AID 624044; calls by dose curve;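 note: 0% = DMSO and -100% = potassium clavulanate positive control; nearly all actives have a fitted effect of over 15% in size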). The method in brief:
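Beta-lactamase reporter under a PMP22 intronic regulatory element in stable S16 rat Schwann cells; 24 h compound exposure. 460 nm blue signal normalized between DMSO (0%) and potassium clavulanate, with 535 nm FRET tracking viability; curves classed by r2 and response.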

The nature of assay [10]: qHTS assay for small molecule activators of the p53 signaling pathway (AID 651743; active = well fitted activation curve with a large enough effect in the signal ratio, not every such curve was filed as active; the % refers to the signal ratio; note: series mostly up to about 92 µM; % of control where 0% means no effect). To be noted: HCT-116 p53RE-bla, beta-lactamase FRET ratio, 16 h; activation: stronger effect = higher value. The method in brief:
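Agonist-mode quantitative HTS in HCT-116 cells carrying a p53-response-element beta-lactamase reporter; 16 h compound treatment at 37 C, then FRET substrate loading for 2 h at room temperature and fluorescence read.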

Each structure is given as a SMILES string. Values joined by “and” are separate entries in the source; they are usually repeats but may differ in a detail not shown here. Equal values may be shown once. Unmarked numbers belong to inactive results. Records with an inconclusive call do not appear. Active and inactive are the calls of the source. Unless noted, calls come from the whole dose curve; as a rule, active = well fitted curve in the direction sought with a large enough effect; inconclusive = small, poorly fitted or top-dose-only effect, or another doubt; inactive = no such curve, though single readings can be large; an effect the other way counts as inactive or inconclusive.

Chain of Glutaminase kidney isoform, mitochondrial (Homo sapiens) (O94925 whole entry, looked up, canonical isoform): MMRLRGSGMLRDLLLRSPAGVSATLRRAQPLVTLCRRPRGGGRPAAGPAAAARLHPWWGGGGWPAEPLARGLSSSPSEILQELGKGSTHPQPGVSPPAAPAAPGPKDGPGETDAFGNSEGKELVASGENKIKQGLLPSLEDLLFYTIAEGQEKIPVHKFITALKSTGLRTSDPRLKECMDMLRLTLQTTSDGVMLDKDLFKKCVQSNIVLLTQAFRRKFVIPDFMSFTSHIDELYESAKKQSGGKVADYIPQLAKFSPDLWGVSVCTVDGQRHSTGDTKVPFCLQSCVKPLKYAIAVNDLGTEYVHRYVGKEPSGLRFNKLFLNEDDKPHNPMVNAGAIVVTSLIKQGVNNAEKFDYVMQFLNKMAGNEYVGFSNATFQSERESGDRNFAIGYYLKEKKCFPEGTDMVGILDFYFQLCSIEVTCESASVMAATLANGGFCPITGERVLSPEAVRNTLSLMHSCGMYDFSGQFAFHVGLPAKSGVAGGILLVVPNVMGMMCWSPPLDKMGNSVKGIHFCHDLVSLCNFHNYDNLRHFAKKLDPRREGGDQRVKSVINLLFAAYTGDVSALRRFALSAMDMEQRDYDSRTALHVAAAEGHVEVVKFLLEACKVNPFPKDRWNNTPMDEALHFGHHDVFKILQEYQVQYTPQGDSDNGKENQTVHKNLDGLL
Chain of Glucagon-like peptide 1 receptor (Homo sapiens) (P43220 whole entry, looked up): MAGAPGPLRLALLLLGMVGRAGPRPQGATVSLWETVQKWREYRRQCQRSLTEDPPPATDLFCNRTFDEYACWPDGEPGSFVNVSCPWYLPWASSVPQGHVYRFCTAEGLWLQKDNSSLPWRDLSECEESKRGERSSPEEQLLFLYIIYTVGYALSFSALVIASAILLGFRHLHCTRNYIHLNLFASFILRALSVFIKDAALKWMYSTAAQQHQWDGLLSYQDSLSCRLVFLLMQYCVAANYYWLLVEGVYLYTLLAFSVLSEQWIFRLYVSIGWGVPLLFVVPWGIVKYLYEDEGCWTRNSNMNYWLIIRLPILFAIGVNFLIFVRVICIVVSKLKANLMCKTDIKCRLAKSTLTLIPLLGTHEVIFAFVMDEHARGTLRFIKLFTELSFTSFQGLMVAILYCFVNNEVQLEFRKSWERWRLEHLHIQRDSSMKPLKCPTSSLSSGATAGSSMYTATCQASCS

Regarding `CCCN(CCC)C1Cc2cc(OC)c(OC)cc2C1`, the Potency entry in [1], in [2], in assay [4] and in assay [5] was “inactive” each time. The outcome in [3] was inactive.

Turning to `Oc1cc(Cl)c(Cl)cc1Cl`, the Potency result in assay [6] is “inactive”. The Potency in [7] is 42.2 µM (active). For the same molecule, the activation in assay [8] was 1.51% and -0.218%.

Regarding `CCCN(CCC)C1CCc2cccc(O)c2C1` (configuration not stated), the Potency entry in assay [1], in assay [2] and in assay [4] was “inactive” throughout. Besides, in assay [3], the call was inactive.

Turning to `O=C1CN=C(c2ccccc2)c2cc(Cl)ccc2N1CC1CC1`, the Potency result in assay [9] was “inactive”.

For the molecule `COCC(C)N(C(=O)CCl)c1c(C)csc1C` (configuration not stated), the Potency entry in [6] was “inactive”. For the same molecule, the Potency in assay [7] was 15.4 µM (active). The activation in assay [10] is -0.528%; in assay [8] it was -2.83%.

`[Cl-].[Cl-].[Hg+2]`: the Potency in assay [6] is 0.809 µM (active); in assay [7], 29.8 µM (active). In addition, in [10], the activation is 5.15%.

In the case of `C=CCN=C=S`, the Potency result in [6] and in assay [7] was “inactive” each time. The activation in assay [10] was -0.403%; in assay [8] it was -1.41%.

As to `CC[N+](C)(CC)CCOC(=O)C(O)(c1ccccc1)c1ccccc1`, in [9], the Potency result was “inactive”.

As to `CC12NC(Cc3ccccc31)c1ccccc12` (configuration not stated), the Potency result in [6], in assay [1], in assay [2], in [4] and in assay [5] was “inactive” in each case. Moreover, the outcome in [3] was inactive.

Consider `O=C1CC[C@@]2(O)C3Cc4ccc(O)c5c4C2(CCN3CC2CC2)[C@H]1O5` (some centres not stated), for which the Potency result in assay [6], in assay [2], in assay [4] and in assay [5] was “inactive” each time. The call in [3] was inactive.

As to `CC(C)CCON=O`, in assay [6], the Potency result is “inactive”. The activation in assay [10] was -3.9%.

Consider `C[C@H]1CCC[C@H](O)CCCCCc2cc(O)cc(O)c2C(=O)O1`, for which the Potency result in assay [9] was “inactive”. Further, the activation in assay [10] was -0.975%; in assay [8], -0.26%.

Regarding `O=c1[nH]cc(N(CCCl)CCCl)c(=O)[nH]1`, the Potency entry in assay [9] was “inactive”.

For the molecule `CC(=O)OC1CN2CCC1CC2` (configuration not stated), the Potency result in assay [9] was “inactive”.

On to `C[C@@H]1O[C@@H](O[C@H]2C[C@@H](O)[C@]3(CO)[C@@H]4C(CC[C@]3(O)C2)[C@@]2(O)CC[C@H]([C@@H]3COC(=O)C3)[C@@]2(C)C[C@H]4O)[C@H](O)[C@H](O)[C@H]1O` (some centres not stated), for which the Potency entry in assay [1], in assay [2] and in assay [4] was “inactive” each time. The molecule was classed as inactive in assay [3].

The record behind these values is PubChem BioAssay (NCATS).
